From PubChem BioAssay (NCI) come the findings set out here.

Some test systems named below: NCI-H23 lung; NCI-H226 lung; NCI-H322M lung; HOP-62 NSCLC; NCI-H460 lung; HOP-92 NSCLC; NCI-H522 lung; A549/ATCC NSCLC; 786-0 renal; COLO 205 colon; DU-145 prostate; K-562 leukemia; MALME-3M melanoma; MDA-MB-231 breast; RXF 393 renal; SF-268 CNS; SF-295 CNS; SF-539 CNS; UACC-257 melanoma; M14 melanoma.
Test in all cases: NCI-60 one-dose screen, 48 h (100 = growth as untreated, 0 = no growth, -100 = all killed)
Details in all cases: 10 µM

Compounds without any hit were thinned out: in the full panel of roughly 83,000, 20% have a hit.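 Interpretation: 100, growth as untreated; towards 0, rising growth inhibition; 0, no net growth; 0 to -100, cell death. Compounds scoring below 10 were considered active.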 A number with no mark means an inactive call. Calls of active or inactive are those of the source.

In the case of `C[C@@H]1C(=O)N(C[C@H](Cc2ccccc2)NC(=O)OCc2ccccc2)[C@]1(Cc1ccccc1)C(=O)OCc1ccccc1`, the growth in the test with NCI-H23 lung is 34.3%; in the test with NCI-H226 lung, 48.5%; with NCI-H322M lung, 72.4%; in the test with HOP-62 NSCLC it was 70.9%; in the test with NCI-H460 lung it was 34.9%; with HOP-92 NSCLC, 51.2%. The growth in the test with NCI-H522 lung was 28.9%; in the test with A549/ATCC NSCLC it was 20.8%; in the test on 786-0 renal, 58.3%; in the test with COLO 205 colon, 7.23% (active); in the test on DU-145 prostate, 78.2%; in the test on K-562 leukemia it was 26.1%. Besides, the growth in the test on MALME-3M melanoma was 35.9%; in the test with MDA-MB-231 breast it was 58.8%; with RXF 393 renal, 42.2%; in the test with SF-268 CNS it was 52.2%; in the test with SF-295 CNS, 30%; in the test with SF-539 CNS, 64.6%. The growth in the test on UACC-257 melanoma was 32.1%; with M14 melanoma, 40.7%.

For `FC(F)(F)c1ccc(-c2nc(-c3nc4cc(Cl)c(Cl)cc4[nH]3)c3ccccn23)cc1`, the growth in the test with NCI-H23 lung is 75.1%; with NCI-H226 lung, 55.2%; in the test with NCI-H322M lung, 61.2%; with HOP-62 NSCLC, 64%; in the test on NCI-H460 lung it was 60.4%; in the test on HOP-92 NSCLC, 37.9%. For the same molecule, the growth in the test on NCI-H522 lung was 74.8%; in the test with A549/ATCC NSCLC it was 62%; in the test on 786-0 renal, 56.3%; with COLO 205 colon it was 87.1%; with DU-145 prostate, 58.6%; in the test on K-562 leukemia, 79.8%. Further, the growth in the test on MALME-3M melanoma is 22.3%; in the test on MDA-MB-231 breast it was 29.6%; in the test on RXF 393 renal, 31.7%; with SF-268 CNS, 44.9%; with SF-295 CNS it was 71.2%; in the test on SF-539 CNS it was 32.6%. The growth in the test on UACC-257 melanoma was 93.4%; in the test with M14 melanoma it was 79.6%.

On to `O=C1/C(=C/c2ccc([N+](=O)[O-])s2)Oc2ccc(Cl)cc21`, for which the growth was -35.5% (active) in the test with NCI-H23 lung; -56.8% (active) in the test with NCI-H226 lung; -43% (active) in the test with NCI-H322M lung; -6.59% (active) in the test on HOP-62 NSCLC; -48.8% (active) in the test with NCI-H460 lung; -71% (active) in the test on HOP-92 NSCLC. The growth is -70.3% (active) with NCI-H522 lung; -26.5% (active) with A549/ATCC NSCLC; -17.3% (active) in the test with 786-0 renal; -69.6% (active) in the test with COLO 205 colon; -73.5% (active) with DU-145 prostate; -11.2% (active) with K-562 leukemia. The growth in the test with MALME-3M melanoma was -56.8% (active); in the test with MDA-MB-231 breast, -57% (active); with RXF 393 renal it was -63.9% (active); with SF-268 CNS it was -57.9% (active); in the test with SF-295 CNS, -16.2% (active); in the test with SF-539 CNS, -91.3% (active). The growth was -54.5% (active) in the test on UACC-257 melanoma and -44.4% (active) in the test with M14 melanoma.

Turning to `Cc1ccc(-n2nnc3c(sc4ccccc43)c2=O)cc1`, the growth is 70.3% in the test with NCI-H23 lung; 46.9% in the test on NCI-H226 lung; 38.8% in the test with NCI-H322M lung; 31.6% with HOP-62 NSCLC; 18.3% in the test with NCI-H460 lung; 6.27% (active) in the test on HOP-92 NSCLC. Also, the growth in the test on NCI-H522 lung was 58.6%; with A549/ATCC NSCLC, 35.3%; with 786-0 renal, 24.4%; with COLO 205 colon, 44%; in the test on DU-145 prostate, 33.7%; in the test on K-562 leukemia it was 80.3%. Further, the growth with MALME-3M melanoma was 68.1%; in the test on MDA-MB-231 breast, 40.9%; in the test with RXF 393 renal, 59.9%; in the test with SF-268 CNS, 39.8%; with SF-295 CNS, 27.3%; in the test on SF-539 CNS, 57.2%. In addition, the growth in the test with UACC-257 melanoma was 83%; in the test with M14 melanoma it was 83.1%.

In the case of `C[C@H](NC(=O)[C@@H]1CSSC[C@@H](NC(=O)Cc2nc3ccccc3cc2O)C(=O)NCC(=O)N1C)c1ccccc1`, the growth in the test on NCI-H23 lung was 106%; with NCI-H226 lung, 104%; in the test on NCI-H322M lung, 105%; in the test on HOP-62 NSCLC, 90.2%; in the test on NCI-H460 lung, 94.2%; with HOP-92 NSCLC, 116%. The growth with NCI-H522 lung is 88.3%; in the test with A549/ATCC NSCLC it was 90.5%; with 786-0 renal, 114%; in the test with COLO 205 colon it was 89.7%; in the test with DU-145 prostate it was 83.3%; with K-562 leukemia it was 43.9%. Besides, the growth is 125% in the test with MALME-3M melanoma; 70.8% in the test with MDA-MB-231 breast; 122% in the test on RXF 393 renal; 86.6% in the test on SF-268 CNS; 104% in the test on SF-295 CNS; 79.3% in the test with SF-539 CNS. Also, the figures for the growth in the test with UACC-257 melanoma and in the test with M14 melanoma were 85.4% and 64.8%, respectively.

For `O=C/C=C/c1ccc([N+](=O)[O-])cc1Cl`, the growth in the test with NCI-H23 lung is 94%; in the test on NCI-H226 lung it was 108%; with NCI-H322M lung it was 89.1%; in the test on HOP-62 NSCLC, 99.9%; in the test with NCI-H460 lung, 112%; in the test with HOP-92 NSCLC it was 95.1%. In addition, the growth in the test with NCI-H522 lung was 89.5%; in the test on A549/ATCC NSCLC it was 98.7%; with 786-0 renal, 105%; in the test on COLO 205 colon it was 108%; in the test on DU-145 prostate it was 99.9%; in the test with K-562 leukemia, 63.7%. The growth with MALME-3M melanoma is 95.1%; in the test with MDA-MB-231 breast it was 122%; in the test with RXF 393 renal it was 107%; in the test with SF-268 CNS, 93.1%; in the test with SF-295 CNS, 107%; in the test with SF-539 CNS, 96.8%. Besides, the growth with UACC-257 melanoma was 91.6%; in the test on M14 melanoma, 90.8%.

As for `CCC(CCNc1cc(OC)cc2cccnc12)CN1C(=O)c2ccccc2C1=O` (stereo not given), the growth with NCI-H23 lung was 91.3%; with NCI-H226 lung, 98.9%; in the test with NCI-H322M lung it was 112%; with HOP-62 NSCLC, 102%; in the test with NCI-H460 lung it was 138%; in the test on HOP-92 NSCLC, 93%. In addition, the growth with NCI-H522 lung is 87.5%; with A549/ATCC NSCLC it was 105%; with 786-0 renal it was 104%; in the test with COLO 205 colon, 113%; in the test on DU-145 prostate it was 118%; in the test with K-562 leukemia it was 101%. The growth with MALME-3M melanoma is 132%; with MDA-MB-231 breast, 96%; in the test with RXF 393 renal, 117%; in the test with SF-268 CNS it was 98.7%; with SF-295 CNS, 106%; in the test with SF-539 CNS, 106%. For the same molecule, the values for the growth with UACC-257 melanoma and in the test on M14 melanoma were 119% and 117%, respectively.

As for `CCOC(=O)[C@@H]1[C@H](c2ccccc2)[C@H]([N+](=O)[O-])[C@H](c2cn(-c3ccccc3)nc2C)N1Cc1ccccc1`, the growth was 88.6% in the test on NCI-H23 lung; 66.6% in the test on NCI-H226 lung; 104% in the test with NCI-H322M lung; 64.2% with HOP-62 NSCLC; 41.9% in the test on NCI-H460 lung; 69.8% with HOP-92 NSCLC. Moreover, the growth with NCI-H522 lung was 80.6%; with A549/ATCC NSCLC, 66.2%; in the test with 786-0 renal it was 74.5%; with COLO 205 colon, 64.7%; with DU-145 prostate it was 94.4%; in the test on K-562 leukemia, 61.4%. Also, the growth is 81% with MALME-3M melanoma; 68.2% in the test on MDA-MB-231 breast; 69.9% with RXF 393 renal; 68.4% in the test with SF-268 CNS; 81.8% in the test on SF-295 CNS; 81.7% in the test with SF-539 CNS. The growth is 64.2% with UACC-257 melanoma and 76.5% in the test with M14 melanoma.
